Measured values published in PubChem BioAssay (NCATS).
“And” between values parts separate entries of the source, which are not always exact repeats. Equal values may be shown once. Inconclusive results are not listed. Entries that show only a call come without a potency. The source made the active and inactive calls. Unless noted, how the calls were made is not given here.

Assays:
[1] = qHTS assay for cell viability of the p53RE-bla HCT-116 cell line (AID 743292; active means well fitted cell-killing curve with a large enough effect; further: nearly all actives have a fitted effect of over 55% in size; further: potency means the concentration at half of the fitted maximal effect); conditions: p53RE-bla HCT-116 viability, ATP luminescence, 16 h; series mostly up to 95 µM
Outline: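 Intracellular ATP of p53RE-bla HCT-116 cells measured by luciferase luminescence following 16 h compound incubation at 37 C; DMSO-only wells served as vehicle controls.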

[2] = target: Nuclear receptor subfamily 1 group I member 2 (Rattus norvegicus) (UniProt Q9R1A7); experiment: qHTS assay for small molecule activators of the rat pregnane X receptor (rPXR) signaling pathway (AID 651751); conditions: rPXR reporter cells, luciferase (One-Glo), 24 h
Sequence of Nuclear receptor subfamily 1 group I member 2 (Rattus norvegicus) (Q9R1A7 whole entry, looked up): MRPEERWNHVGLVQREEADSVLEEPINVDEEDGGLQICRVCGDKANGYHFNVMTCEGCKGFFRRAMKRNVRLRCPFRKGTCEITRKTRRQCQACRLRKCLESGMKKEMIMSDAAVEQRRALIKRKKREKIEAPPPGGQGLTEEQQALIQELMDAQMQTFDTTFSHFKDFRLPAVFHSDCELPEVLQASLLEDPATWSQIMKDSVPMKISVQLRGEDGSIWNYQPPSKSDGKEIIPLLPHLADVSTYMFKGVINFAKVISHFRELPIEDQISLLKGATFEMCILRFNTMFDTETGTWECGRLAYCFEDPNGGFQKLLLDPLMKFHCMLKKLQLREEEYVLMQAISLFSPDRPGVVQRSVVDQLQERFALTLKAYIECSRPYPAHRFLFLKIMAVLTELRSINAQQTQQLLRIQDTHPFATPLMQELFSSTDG

[3] = qHTS assay for small molecule activators of the human pregnane X receptor (PXR) signaling pathway (AID 720659); conditions: DPX-2 HepG2 CYP3A4-luciferase, 24 h; series mostly up to 92.3 µM

SMILES	Potency [1]	max response [2]	outcome [3]
Cc1cccc(C)c1O	inactive	2.68% (inactive)	inactive
Cc1ccc(C(=O)O)cc1	inactive	3.84% (inactive)	inactive
CC(C)(C)OCC1CO1 (stereo not drawn)	inactive	0.0184% (inactive)	inactive
Cc1cccc(C(=O)O)c1[N+](=O)[O-]	inactive	-0.47% (inactive)	inactive
CCC(C)(C)C(=O)O	inactive	5.04% (inactive)	inactive
O=C(O)c1ccccc1Cl	inactive	1.04% (inactive)	inactive
C[C@@H]1O[C@@H](O[C@@H]2[C@@H](O)[C@H](OCCc3ccc(O)c(O)c3)O[C@H](CO[C@@H]3O[C@H](CO)[C@@H](O)[C@H](O)[C@H]3O)[C@H]2OC(=O)/C=C/c2ccc(O)c(O)c2)[C@H](O)[C@H](O)[C@H]1O	inactive	1.79% (inactive)	inactive
C=CC(=O)NC(C)C	inactive	3.94% (inactive)	inactive
Cc1cccc2ccccc12	inactive	3.98% (inactive)	inactive
O=[N+]([O-])c1ccccc1CCO	inactive	5.68% (inactive)	inactive
CC(=O)C1(C)CC2=C(CCCC2(C)C)CC1C (stereo not drawn)	inactive	2.11% (inactive)	inactive
CCCC=O	inactive	1.21% (inactive)	inactive
CC(=C/C=C/C(C)=C/C=C/C=C(C)/C=C/C=C(C)/C=C/C(=O)O)/C=C/C(=O)O	inactive	9.17% (inactive)	inactive
CC(O)COC(C)(C)C (stereo not drawn)	inactive	2.3% (inactive)	inactive
Nc1ccc(Cl)cc1[N+](=O)[O-]	inactive	1.08% (inactive)	inactive
CCCCCCCCC/C=C/CC1CC(=O)OC1=O (stereo not drawn)	inactive	-1.93% (inactive)	inactive
C=CCCC	inactive	2.44% (inactive)	inactive
Cc1c(N)cccc1N	inactive	3.73% (inactive)	inactive
CC(C)(C)OC=O	inactive	3.48% (inactive)	inactive
CC(C)=C1CCC(C)CC1=O (stereo not drawn)	inactive	-2.32% (inactive)	inactive
Cc1cc(C)cc(N)c1	inactive	9.8% (inactive)	inactive
OC1CCCC1	inactive	-2.46% (inactive)	inactive
O=C1OC(=O)c2c(Br)c(Br)c(Br)c(Br)c21	inactive	-2.83% (inactive) and 0.309% (inactive)	inactive
Cc1ccc2ncccc2c1	inactive	2.4% (inactive)	inactive
C[C@@H]1CC2(OC[C@]3(C)O[C@H]23)O[C@H]2C[C@@]3(C)[C@@H]4CC[C@H]5C(C)(C)C(O[C@@H]6OC[C@@H](O)[C@H](O)[C@H]6O)CC[C@@]56C[C@@]46CC[C@]3(C)[C@@H]12 (stereo partly drawn)	inactive	2.43% (inactive)	inactive
Cc1cc([N+](=O)[O-])ccc1N	inactive	2.26% (inactive)	inactive

SMILES	Potency [1]	max response [2]	outcome [3]
Nc1nc(CC(=O)O)cs1	inactive	-3.19% (inactive)	inactive
CC=C(Cl)Cl	inactive	-4.19% (inactive)	inactive
NC(=O)/N=N/C(N)=O	inactive	-0.787% (inactive)	inactive
Nc1cc(S(=O)(=O)O)ccc1O	inactive	3.88% (inactive)	inactive
CCCCC(CC)CNCC(CC)CCCC (stereo not drawn)	inactive	-1.1% (inactive)	inactive
CCCCOCCOCCSC#N	inactive	-2.98% (inactive)	inactive
O=C(O)c1cccc([N+](=O)[O-])c1	inactive	-0.759% (inactive) and -3.01% (inactive)	inactive
Cc1ccc(C)c([N+](=O)[O-])c1	inactive	-1.78% (inactive)	inactive
COC(=O)CC#N	inactive	-1.86% (inactive)	inactive
Cc1cccc2sc(N)nc12	inactive	7.23% (inactive)	inactive
O=C(O)c1ccc(Cl)cc1Cl	inactive	4.22% (inactive)	inactive
Cc1ccc(C#N)cc1	inactive	3.52% (inactive)	inactive
FC(F)(F)c1ccccc1Cl	inactive	-1.61% (inactive)	inactive
Cc1ccc([N+](=O)[O-])c(N)c1	inactive	-3.2% (inactive)	inactive
Cc1cccc(C)c1[N+](=O)[O-]	inactive	1.64% (inactive) and 13.2% (inactive)	inactive
O=C(Cl)c1ccccc1[N+](=O)[O-]	inactive	1.88% (inactive)	inactive
NS(=O)(=O)O	inactive	-5.24% (inactive)	inactive
CCCOCC(C)O (stereo not drawn)	inactive	-0.746% (inactive)	inactive
Cc1ccc(C)cc1	inactive	0.288% (inactive)	inactive
Cc1cccc(C)c1	inactive	-3.48% (inactive)	inactive
CC1(N)CCC(C(C)(C)N)CC1 (stereo not drawn)	inactive	1.15% (inactive)	inactive
O=c1[nH][nH]c(=O)c2cc([N+](=O)[O-])ccc12	inactive	-1.39% (inactive)	inactive
CCOCCOCC	inactive	-2.52% (inactive)	inactive
CC/C(C)=N/O	inactive	5.17% (inactive)	inactive
O=[N+]([O-])c1c(Cl)cc(Cl)cc1Cl	inactive	9.05% (inactive)	inactive
COc1cccc(N)c1	inactive	12.1% (inactive)	inactive

SMILES	Potency [1]	max response [2]	outcome [3]
O=C(O)c1cccc(Cl)c1Cl	inactive	-3.88% (inactive)	inactive
Nc1ccccc1S(=O)(=O)O	inactive	-0.431% (inactive)	inactive
Cc1ccccc1C(=O)O	inactive	-1.94% (inactive)	inactive
CCCCC(CC)C(=O)O (stereo not drawn)	inactive	1.13% (inactive)	inactive
CCCCC=O	inactive	-1.64% (inactive)	inactive
NC(N)=S	inactive	-3.24% (inactive)	inactive
O=[N+]([O-])c1cc(C(F)(F)F)ccc1Cl	inactive	0.829% (inactive)	inactive
CCN(Cc1ccccc1)c1ccccc1	inactive	-3.13% (inactive)	inactive
C1COC1	inactive	-0.345% (inactive)	inactive
Nc1nc2ccccc2[nH]1	inactive	10.8% (inactive)	inactive
O=C(Cl)c1c(Cl)cccc1Cl	inactive	-2.88% (inactive)	inactive
CN(C)CCCNCCCN	inactive	-0.438% (inactive)	inactive
O=C(O[C@@H](C(=O)O)[C@@H](OC(=O)c1ccccc1)C(=O)O)c1ccccc1	inactive	4.96% (inactive)	inactive
CSc1ccc(C=O)cc1	inactive	9.01% (inactive)	inactive
CCCCCCCCCCCCC1CO1 (stereo not drawn)	inactive	4.9% (inactive)	inactive
CCC(C)(C)OC	inactive	-4.5% (inactive)	inactive
Cc1cscn1	inactive	0.103% (inactive)	inactive
Cc1cccc(Br)c1	inactive	-3.61% (inactive)	inactive
Cc1c(C(=O)O)cccc1[N+](=O)[O-]	inactive	0.0854% (inactive)	inactive
O=C(O)CCSSCCC(=O)O	inactive	-1.84% (inactive)	inactive
C/C(C=O)=C/c1ccccc1	inactive	2.25% (inactive)	inactive
CCCCC(CC)COCC1CO1 (stereo not drawn)	inactive	9.04% (inactive)	inactive
CC/C=C/C#N	inactive	1.47% (inactive)	inactive
N#CC1(O)CCCCC1	inactive	2.59% (inactive)	–
Clc1cc(Cl)cc(Cl)c1	inactive	–	inactive
O=Cc1ccccc1Cl	inactive	-0.844% (inactive)	inactive

SMILES	Potency [1]	max response [2]	outcome [3]
CCC=O	inactive	1.07% (inactive)	inactive
CC#N	inactive	–	inactive
CCN(CC)c1cccc(O)c1	inactive	3.46% (inactive)	–
Nc1cccc(S(=O)(=O)O)c1	inactive	7.17% (inactive)	–
COc1ccc(N=[N+]([O-])c2ccc(OC)cc2)cc1	inactive	–	–
OCCO	inactive	–	–
CCC(=O)/C=C/C1C(C)=CCCC1(C)C (stereo not drawn)	inactive	–	–
Cc1ccc(S(=O)(=O)NC2CCCCC2)cc1	inactive	–	–
O=Cc1c(Cl)cccc1Cl	inactive	8% (inactive)	–
CCOc1cc(OCC)c(C(C)=O)cc1OCC	inactive	–	–
S=C([S-])NCCNC(=S)[S-].[Zn+2]	inactive	-5.53% (inactive) and -7.82% (inactive) and -4.11% (inactive)	–
CCOC(=O)C(C)C(C)=O (stereo not drawn)	inactive	4.21% (inactive)	inactive
CCNc1cc(O)ccc1C	inactive	-2.12% (inactive)	–
CC(=O)c1cc(C)oc1C	inactive	1.56% (inactive)	inactive
N#CCc1ccccc1[N+](=O)[O-]	inactive	8.31% (inactive)	–
CC1=C(/C=C/C(C)=C/C=C/C(C)=C\C=O)C(C)(C)CCC1	44.7 µM (active)	–	–
C[C@@H]1CC2(OC3C[C@@]4(C)C5=CC[C@H]6C(C)(C)C(O[C@@H]7OC[C@@H](O)[C@H](O)[C@H]7O)CC[C@@]67C[C@@]57CC[C@]4(C)C31)OC(O)C1(C)OC21 (stereo partly drawn)	inactive	–	inactive
CCCCN(CCO)CCCC	inactive	1.69% (inactive)	inactive
COCCOC(=O)c1ccccc1C(=O)OCCOC	inactive	-0.386% (inactive)	–
C=C(C)C1CC=C(C)C(OC(C)=O)C1 (stereo not drawn)	inactive	–	inactive
Cc1ccc2c(c1[N+](=O)[O-])C(=O)c1ccccc1C2=O	inactive	5.79% (inactive)	–
COc1ccc(N)c(OC)c1	inactive	–	–
O=C(O)c1ccc(CO)o1	inactive	–	inactive
O=C(O)CN(CC(=O)O)CC(=O)O	inactive	–	inactive
CCCCC/C=C/C=C/C=O	inactive	5.82% (inactive) and -4.16% (inactive)	inactive
C(=C/c1ccccc1)/c1ccccc1	inactive	0.267% (inactive)	inactive
